Among the data in PubChem BioAssay (Tox21) are outcome, Potency and max activation values, retold here.

“And” between values parts separate entries of the source, which are not always exact repeats. Equal values may be shown once. Records with an inconclusive call do not appear. Where a structure was tested more than once in an assay, its records may differ in their call. The source made the active and inactive calls. Unless noted, calls come from the whole dose curve; as a rule, active = well fitted curve in the direction sought with a large enough effect in the repeat runs; inconclusive = weak or mixed curves; inactive = no such curve, though single readings can be large; an effect the other way counts as inactive or inconclusive.

The target in test [1] is Thyrotropin-releasing hormone receptor (Homo sapiens) (UniProt P34981). The test is described as follows: qHTS assay to identify small molecule agonists of the thyrotropin-releasing hormone receptor (TRHR) signaling pathway (AID 1346891; calls by dose curve;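 note: HEK293 cells expressing TRHR with calcium dye readout; series mostly up to about 58 µM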). Put shortly: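 Cells: TRHR-Hek293, seeded and incubated 18 h. Dye loading: 2 h at 37 °C. Compound added from DMSO stock by pin tool. Read-out: kinetic calcium fluorescence over 3 min.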
Sequence of Thyrotropin-releasing hormone receptor (Homo sapiens) (P34981 whole entry, looked up): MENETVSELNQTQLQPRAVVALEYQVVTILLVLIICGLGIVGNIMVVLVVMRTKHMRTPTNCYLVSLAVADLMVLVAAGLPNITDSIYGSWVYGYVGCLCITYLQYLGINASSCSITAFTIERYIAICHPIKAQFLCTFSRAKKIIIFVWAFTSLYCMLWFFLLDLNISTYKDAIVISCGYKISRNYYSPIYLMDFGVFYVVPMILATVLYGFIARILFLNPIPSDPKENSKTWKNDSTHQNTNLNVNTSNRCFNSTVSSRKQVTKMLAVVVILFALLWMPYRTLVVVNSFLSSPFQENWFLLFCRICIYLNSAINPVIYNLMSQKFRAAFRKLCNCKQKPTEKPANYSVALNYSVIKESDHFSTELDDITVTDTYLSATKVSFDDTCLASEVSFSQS

The nature of test [2]: Human pregnane X receptor (PXR) small molecule agonists, qHTS cell viability counter screen (AID 1346977). Note: nearly all actives have a fitted effect of over 50% in size. An outline of the steps:
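Cytotoxicity counter screen run in the same wells as the PXR luciferase assay, using PXR-Luc HepG2 cells in charcoal-stripped serum medium. Viability: CellTiter-Fluor fluorescence after 24hr compound treatment.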

Test [3] in a line: Caspase-3/7 induction in HepG2 cells by small molecules, qHTS assay (AID 1346978). Note: nearly all actives have a fitted effect of over 15% in size. Put shortly: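 Wild-type HepG2 cells (2,000/well) were settled 5 h at 37 C, 5% CO2, then exposed to compounds in DMSO for 17 h. Caspase-3/7 activity was read by luminescence 30 min after adding Caspase-Glo 3/7 reagent at room temperature.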
Test [4] is described as follows: Caspase-3/7 induction in CHO-K1 cells by small molecules, qHTS cell viability counter screen (AID 1346979). Note: nearly all actives have a fitted effect of over 35% in size. Note: potency is the fitted concentration of half-maximal effect. An outline of the steps: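 Cytotoxicity counter screen run in parallel with the caspase-3/7 assay: CHO-K1 cells, 16hr compound treatment at 37C, then CellTiter-Fluor for 1hr before fluorescence reading.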
The nature of test [5]: Caspase-3/7 induction in CHO-K1 cells by small molecules, qHTS assay (AID 1346980). Note: nearly all actives have a fitted effect of over 15% in size. Put shortly: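 Wild-type cells were seeded at 1,500 per well and settled 5 hr at 37 C, 5% CO2, then exposed to DMSO-dissolved compounds for 17 hr. Caspase-Glo 3/7 reagent was added, and luminescence was read after 30min at room temperature.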
Test [6] is described as follows: Caspase-3/7 induction in HepG2 cells by small molecules, qHTS cell viability counter screen (AID 1346981). Note: series mostly up to about 92 µM; nearly all actives have a fitted effect of over 30% in size. An outline of the steps: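 After a 5-hr attachment period at 37 C and 5% CO2, wild-type HepG2 cells received compounds in DMSO. Sixteen hours later CellTiter-Fluor was dispensed and the fluorescent signal quantified after a further hour.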
In test [7] the target is Nuclear receptor subfamily 1 group I member 2 (Homo sapiens) (UniProt O75469). The test is described as follows: Human pregnane X receptor (PXR) small molecule agonists, qHTS assay (AID 1346982). Note: nearly all actives have a fitted effect of over 35% in size. Note: potency is the fitted concentration of half-maximal effect. Put shortly: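 Tox21 qHTS; PXR-Luc HepG2; compounds pinned from DMSO; 24 hr, 37 C; ONE-Glo luciferase detection, 30 min room temperature.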
Sequence of Nuclear receptor subfamily 1 group I member 2 (Homo sapiens) (O75469 whole entry, looked up): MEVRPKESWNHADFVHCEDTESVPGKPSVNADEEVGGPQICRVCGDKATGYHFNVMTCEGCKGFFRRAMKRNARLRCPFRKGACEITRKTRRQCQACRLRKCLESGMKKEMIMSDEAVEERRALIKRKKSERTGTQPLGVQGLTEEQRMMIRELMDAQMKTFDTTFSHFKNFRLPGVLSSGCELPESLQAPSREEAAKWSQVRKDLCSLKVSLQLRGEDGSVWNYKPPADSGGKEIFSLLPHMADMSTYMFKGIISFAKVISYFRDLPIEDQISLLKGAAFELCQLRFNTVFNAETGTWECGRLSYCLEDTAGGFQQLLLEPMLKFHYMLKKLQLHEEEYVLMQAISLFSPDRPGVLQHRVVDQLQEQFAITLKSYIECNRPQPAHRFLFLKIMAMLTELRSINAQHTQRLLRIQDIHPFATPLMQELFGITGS
The target in test [8] is Acetylcholinesterase (Homo sapiens) (UniProt P22303). The test is described as follows: Acetylcholinesterase (AChE) small molecule antagonists: colormetric cell-based qHTS assay (AID 1347395; calls by dose curve; note: nearly all actives have a fitted effect of over 30% in size). An outline of the steps:
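Cells (SH-SY5Y, 2,000 per well) are seeded and left overnight at 37 C. Compound is added for 30 min, then DTNB and acetylthiocholine for a further 90 min at 37 C before absorbance-based thiocholine detection.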

For test [9] the target is unchanged. Briefly: Acetylcholinesterase (AChE) small molecule antagonists: fluorescence cell-based qHTS assay (AID 1347398; calls by dose curve; note: nearly all actives have a fitted effect of over 50% in size). The following applies: Potency: AChE activity; outcome: AChE activity. An outline of the steps:
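Cellular AChE inhibition: SH-SY5Y cells treated with test chemical for 30 min at 37 C, then acetylthiocholine hydrolysis followed over 40 min at room temperature via thiocholine-reactive Thiolite Green fluorescence (490/520 nm).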

For test [10] the target is unchanged. Briefly: Acetylcholinesterase (AChE) small molecule antagonists: enzyme-based qHTS assay with human liver microsomes (AID 1347399; calls by dose curve; note: nearly all actives have a fitted effect of over 60% in size). To be noted: Potency: qHTS inhibition; outcome: qHTS inhibition. An outline of the steps: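 Recombinant human AChE (50 mU/mL in the enzyme mix) and human liver microsomes (0.25 mg/mL final) were preincubated with compound and NADPH (0.25 mg/mL final) for 30 min at 37 C. Acetylthiocholine/DTNB was then added; thiocholine was read colorimetrically after 10 min at room temperature.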

In test [11] the target is Cytochrome P450 2D6 (Homo sapiens) (UniProt P10635). The test is described as follows: Cytochrome P450 Family 2 Subfamily D Member 6 (CYP2D6) small molecule antagonists: luciferase reporter qHTS assay (AID 1671196). Note: nearly all actives have a fitted effect of over 50% in size. Note: potency is the fitted concentration of half-maximal effect. An outline of the steps:
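Room-temperature luminescent CYP2D6 activity assay: compound preincubated 10 min with enzyme–substrate mix, NADPH-initiated reaction 1 h, detection reagent 20 min before reading.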

The target in test [12] is Cytochrome P450 2C19 (Homo sapiens) (UniProt P33261). Briefly: Cytochrome P450 Family 2 Subfamily C Member 19 (CYP2C19) small molecule antagonists: luciferase reporter qHTS assay (AID 1671197). Note: nearly all actives have a fitted effect of over 65% in size. Note: potency is the fitted concentration of half-maximal effect. An outline of the steps:
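CYP2C19 P450-Glo, 1536-well qHTS. Cpd + enzyme/proluciferin substrate 10 min RT; + NADPH regen, 37C 1 h; stop with luciferin detection reagent, 20 min RT, luminescence (RLU). Pos ctrl ketoconazole.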

In test [13] the target is Cytochrome P450 1A2 (Homo sapiens) (UniProt P05177). The test is described as follows: Cytochrome P450 Family 1 Subfamily A Member 2 (CYP1A2) small molecule antagonists: luciferase reporter qHTS assay (AID 1671199). Note: nearly all actives have a fitted effect of over 50% in size. Note: potency is the fitted concentration of half-maximal effect. Put shortly: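 Room-temperature CYP1A2 reaction with proluciferin substrate: compounds added from DMSO, 10 min preincubation, NADPH regeneration for 1 h. Luciferin detection reagent then added; luminescence recorded as RLU.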
Sequence of Cytochrome P450 1A2 (Homo sapiens) (P05177 whole entry, looked up): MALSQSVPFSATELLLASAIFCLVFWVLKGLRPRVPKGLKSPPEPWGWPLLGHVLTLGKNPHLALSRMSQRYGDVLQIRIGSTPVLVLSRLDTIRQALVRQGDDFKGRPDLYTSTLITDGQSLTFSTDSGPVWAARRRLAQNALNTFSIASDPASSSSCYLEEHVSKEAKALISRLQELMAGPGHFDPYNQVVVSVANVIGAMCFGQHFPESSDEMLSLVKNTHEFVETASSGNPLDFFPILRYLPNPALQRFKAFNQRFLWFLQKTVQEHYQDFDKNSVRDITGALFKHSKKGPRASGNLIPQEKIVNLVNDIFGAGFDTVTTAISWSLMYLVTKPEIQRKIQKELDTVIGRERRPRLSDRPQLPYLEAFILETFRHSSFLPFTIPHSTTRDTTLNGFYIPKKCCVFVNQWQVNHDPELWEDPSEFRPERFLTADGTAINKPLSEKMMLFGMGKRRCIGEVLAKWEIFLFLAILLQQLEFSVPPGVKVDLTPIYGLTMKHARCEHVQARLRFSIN

The target in test [14] is Voltage-gated inwardly rectifying potassium channel KCNH2 (Homo sapiens) (UniProt Q12809). The test is described as follows: Human Ether-a-go-go-Related Gene (hERG) channel small molecule antagonists: fluorescence cell-based qHTS assay (AID 1671200). An outline of the steps: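 Fluorescence at 540 nm emission (480 nm excitation) was recorded kinetically for 2 min at 1-second intervals once the thallium-containing stimulus reached cells previously loaded with FluxOR II dye.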
Sequence of Voltage-gated inwardly rectifying potassium channel KCNH2 (Homo sapiens) (Q12809 whole entry, looked up): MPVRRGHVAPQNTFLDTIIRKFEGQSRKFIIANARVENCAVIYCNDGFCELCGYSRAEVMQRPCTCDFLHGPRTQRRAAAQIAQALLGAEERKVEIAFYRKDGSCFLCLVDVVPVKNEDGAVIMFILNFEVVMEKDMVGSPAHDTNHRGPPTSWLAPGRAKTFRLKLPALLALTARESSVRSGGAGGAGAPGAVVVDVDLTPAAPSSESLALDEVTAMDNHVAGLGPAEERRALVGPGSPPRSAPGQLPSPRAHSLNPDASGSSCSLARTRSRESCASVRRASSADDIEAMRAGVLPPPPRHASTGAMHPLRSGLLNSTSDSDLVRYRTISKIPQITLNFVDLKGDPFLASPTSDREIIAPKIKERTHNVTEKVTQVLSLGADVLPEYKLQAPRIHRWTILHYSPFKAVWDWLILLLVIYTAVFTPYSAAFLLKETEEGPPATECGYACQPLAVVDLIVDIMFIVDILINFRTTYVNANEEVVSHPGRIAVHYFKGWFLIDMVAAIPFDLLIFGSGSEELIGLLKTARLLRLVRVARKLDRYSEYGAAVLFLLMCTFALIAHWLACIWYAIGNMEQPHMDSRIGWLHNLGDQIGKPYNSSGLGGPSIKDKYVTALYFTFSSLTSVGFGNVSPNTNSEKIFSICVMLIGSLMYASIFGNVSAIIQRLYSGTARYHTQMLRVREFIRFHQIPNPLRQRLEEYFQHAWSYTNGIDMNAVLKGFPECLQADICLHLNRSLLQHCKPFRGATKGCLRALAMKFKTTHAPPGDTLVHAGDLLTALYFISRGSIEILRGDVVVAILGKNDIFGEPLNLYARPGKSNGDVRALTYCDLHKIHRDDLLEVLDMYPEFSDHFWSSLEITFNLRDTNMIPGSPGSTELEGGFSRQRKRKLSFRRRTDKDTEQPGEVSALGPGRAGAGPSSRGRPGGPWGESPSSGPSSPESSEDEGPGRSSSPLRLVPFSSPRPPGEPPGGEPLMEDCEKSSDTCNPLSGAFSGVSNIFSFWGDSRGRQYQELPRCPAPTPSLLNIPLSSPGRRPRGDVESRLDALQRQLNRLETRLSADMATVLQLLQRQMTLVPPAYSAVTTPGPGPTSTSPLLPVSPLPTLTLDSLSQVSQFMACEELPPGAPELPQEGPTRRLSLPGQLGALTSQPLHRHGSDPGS

Test [15] concerns the target Cytochrome P450 3A4 (Homo sapiens) (UniProt P08684). Briefly: Cytochrome P450 Family 3 Subfamily A Member 4 (CYP3A4) small molecule antagonists: luciferase reporter qHTS assay (AID 1671201). Note: nearly all actives have a fitted effect of over 50% in size. Note: potency is the fitted concentration of half-maximal effect. An outline of the steps: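 qHTS, 1536-well. CYP3A4 + proluciferin substrate, cpd 10 min RT → NADPH regen 1 h RT → detection reagent 20 min → luminescence (RLU). Ketoconazole positive control.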

The target in test [16] is Acetylcholinesterase (Homo sapiens) (UniProt P22303). The test is described as follows: Acetylcholinesterase (AChE) small molecule antagonists: enzyme-based qHTS assay (AID 1347397; calls by dose curve; note: nearly all actives have a fitted effect of over 55% in size). To be noted: Potency: AChE enzyme activity inhibition; outcome: AChE enzyme activity inhibition. An outline of the steps:
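Tox21 library chemicals are tested in qHTS format against recombinant human AChE. The enzyme, dispensed at 50 mU/mL, sits with compound for 30 min at room temperature. A DTNB–acetylthiocholine cocktail follows, and colour is read after 10 min.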

Test [17] has as its target Cytochrome P450 2C9 (Homo sapiens) (UniProt P11712). Briefly: Cytochrome P450 Family 2 Subfamily C Member 9 (CYP2C9) small molecule antagonists: luciferase reporter qHTS assay (AID 1671198). Note: nearly all actives have a fitted effect of over 50% in size. Note: potency is the fitted concentration of half-maximal effect. Put shortly:
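CYP2C9 activity was measured with a P450-Glo proluciferin substrate. Enzyme–substrate mix was held with compound for 10 min at room temperature, then NADPH regeneration solution was added for 1 h at 37C. Luciferin product was read as luminescence.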

Test [18] addresses Nuclear receptor subfamily 1 group I member 2 (Rattus norvegicus) (UniProt Q9R1A7). The test is described as follows: Rat pregnane X receptor (rPXR) activation by small molecules, qHTS assay (AID 1346983). Note: nearly all actives have a fitted effect of over 20% in size. To be noted: rPXR luciferase reporter cells, One-Glo luminescence, 24 h; stronger effect = higher value. An outline of the steps: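 Cell-based rPXR luciferase reporter assay, 2,000 cells per well, rested 5hr at 37 C before compound addition in DMSO, then 24 hr at 37 C. One-Glo reagent was added and luminescence read after 30 min at room temperature.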
% is set by controls: 0 for no effect and ±100 for the full control effect.

Sequence of Cytochrome P450 3A4 (Homo sapiens) (P08684 whole entry, looked up): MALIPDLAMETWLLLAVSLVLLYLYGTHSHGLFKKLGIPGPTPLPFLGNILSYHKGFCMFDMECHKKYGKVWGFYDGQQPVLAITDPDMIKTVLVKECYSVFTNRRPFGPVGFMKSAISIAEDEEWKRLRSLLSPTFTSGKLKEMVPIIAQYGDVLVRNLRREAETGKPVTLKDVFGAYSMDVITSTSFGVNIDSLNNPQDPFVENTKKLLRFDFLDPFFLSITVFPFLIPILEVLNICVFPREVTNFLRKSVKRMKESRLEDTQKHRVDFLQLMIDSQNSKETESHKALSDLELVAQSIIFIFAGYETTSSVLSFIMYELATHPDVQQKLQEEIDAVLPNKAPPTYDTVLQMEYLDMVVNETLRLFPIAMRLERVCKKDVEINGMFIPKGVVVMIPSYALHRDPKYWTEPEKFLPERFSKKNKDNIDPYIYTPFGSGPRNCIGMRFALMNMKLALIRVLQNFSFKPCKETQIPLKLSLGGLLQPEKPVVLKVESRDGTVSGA
Sequence of Cytochrome P450 2C9 (Homo sapiens) (P11712 whole entry, looked up): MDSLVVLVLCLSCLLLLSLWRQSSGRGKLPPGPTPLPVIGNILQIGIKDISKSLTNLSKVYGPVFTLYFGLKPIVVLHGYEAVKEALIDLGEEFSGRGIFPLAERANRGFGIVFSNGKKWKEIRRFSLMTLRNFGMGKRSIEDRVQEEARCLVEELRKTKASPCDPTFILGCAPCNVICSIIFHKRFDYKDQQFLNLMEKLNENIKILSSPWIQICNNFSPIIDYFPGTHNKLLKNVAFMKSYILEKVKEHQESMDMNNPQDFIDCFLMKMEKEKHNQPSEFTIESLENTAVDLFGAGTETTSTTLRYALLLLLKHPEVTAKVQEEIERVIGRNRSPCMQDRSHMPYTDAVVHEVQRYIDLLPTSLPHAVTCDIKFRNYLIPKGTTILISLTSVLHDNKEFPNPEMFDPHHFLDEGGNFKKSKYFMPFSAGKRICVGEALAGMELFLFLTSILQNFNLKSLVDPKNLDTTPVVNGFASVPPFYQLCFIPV
Sequence of Cytochrome P450 2D6 (Homo sapiens) (P10635 whole entry, looked up): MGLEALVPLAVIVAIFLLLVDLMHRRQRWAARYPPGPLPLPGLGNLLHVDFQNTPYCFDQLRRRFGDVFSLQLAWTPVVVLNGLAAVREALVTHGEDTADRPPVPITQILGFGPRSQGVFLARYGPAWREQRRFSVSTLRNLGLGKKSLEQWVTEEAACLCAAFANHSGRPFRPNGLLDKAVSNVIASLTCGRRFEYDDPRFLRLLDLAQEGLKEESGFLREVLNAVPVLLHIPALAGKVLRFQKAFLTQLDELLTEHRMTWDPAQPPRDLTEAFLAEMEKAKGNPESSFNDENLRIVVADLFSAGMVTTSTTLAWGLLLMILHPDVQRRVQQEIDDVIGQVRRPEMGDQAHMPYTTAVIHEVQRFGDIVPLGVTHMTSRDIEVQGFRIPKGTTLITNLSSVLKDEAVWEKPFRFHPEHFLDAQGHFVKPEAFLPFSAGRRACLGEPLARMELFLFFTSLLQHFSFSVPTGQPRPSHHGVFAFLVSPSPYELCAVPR
Sequence of Cytochrome P450 2C19 (Homo sapiens) (P33261 whole entry, looked up): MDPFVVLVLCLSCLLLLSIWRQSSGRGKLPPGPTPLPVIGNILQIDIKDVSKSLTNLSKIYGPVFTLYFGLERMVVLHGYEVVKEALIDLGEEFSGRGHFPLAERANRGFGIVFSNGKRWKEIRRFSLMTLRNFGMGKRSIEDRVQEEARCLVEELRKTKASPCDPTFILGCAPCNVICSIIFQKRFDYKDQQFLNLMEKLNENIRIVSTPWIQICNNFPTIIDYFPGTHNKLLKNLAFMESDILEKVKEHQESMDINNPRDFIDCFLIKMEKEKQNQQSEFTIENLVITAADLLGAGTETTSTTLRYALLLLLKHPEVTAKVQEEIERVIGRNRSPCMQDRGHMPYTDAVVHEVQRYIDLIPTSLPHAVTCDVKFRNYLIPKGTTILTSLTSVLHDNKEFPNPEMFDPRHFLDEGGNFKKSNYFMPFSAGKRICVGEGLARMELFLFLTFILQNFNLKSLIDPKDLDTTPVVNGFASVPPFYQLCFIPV
Sequence of Nuclear receptor subfamily 1 group I member 2 (Rattus norvegicus) (Q9R1A7 whole entry, looked up): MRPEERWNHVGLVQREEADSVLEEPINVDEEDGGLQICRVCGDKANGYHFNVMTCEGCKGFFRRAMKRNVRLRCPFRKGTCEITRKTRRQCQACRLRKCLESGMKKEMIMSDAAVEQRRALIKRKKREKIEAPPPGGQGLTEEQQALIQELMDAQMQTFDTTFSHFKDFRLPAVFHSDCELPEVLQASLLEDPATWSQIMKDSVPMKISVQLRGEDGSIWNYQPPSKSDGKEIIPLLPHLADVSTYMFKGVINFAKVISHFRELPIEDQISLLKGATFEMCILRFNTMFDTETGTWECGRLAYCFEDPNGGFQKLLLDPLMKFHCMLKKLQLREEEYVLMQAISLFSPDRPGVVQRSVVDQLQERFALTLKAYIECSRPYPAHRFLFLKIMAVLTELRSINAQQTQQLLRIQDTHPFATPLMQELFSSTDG

For the compound `CCCCCCCC(=O)Cl`, the compound was called inactive in test [1], in test [3] and in test [5]. Also, the Potency result in test [2], in [6], in [8], in [9], in [10] and in [11] was “inactive” each time. Further, the Potency result in test [13], in test [14] and in test [15] was “inactive” throughout. For the same compound, the Potency is 49 µM (active) in test [4], 61.6 µM (active) in test [7] and 40.3 µM (active) in test [12].
For `O=C(O)C(Br)(Br)Br`, the outcome in [1], in test [3] and in test [5] was inactive. The Potency entry in test [2], in test [4], in test [6], in test [7], in test [8] and in test [16] was “inactive” throughout. For the same compound, the Potency entry in [9], in test [11], in [17], in test [14] and in test [15] was “inactive” each time. Moreover, the Potency in test [12] is 31.7 µM (active).
In the case of `CC(C)(C)c1cc(O)ccc1O`, the compound was classed as inactive in test [1], in test [3] and in test [5]. For the same compound, the Potency result in test [2], in test [6], in test [16], in test [14] and in test [15] was “inactive” in each case. Moreover, the Potency in [4] was 43.3 µM (active) and 61.1 µM (active); in [11] it was 63.3 µM (active) and inactive; in test [12], 39.9 µM (active) and 56.4 µM (active); in [17], 31.7 µM (active); in test [13], 39.9 µM (active). Besides, the max activation in test [18] is -1.85% (inactive).
In the case of `CCOP(=S)(OCC)Oc1ccc(Cl)cc1Cl`, the outcome in test [1], in test [3] and in test [5] was inactive. For the same compound, the Potency entry in [2], in [4], in [6], in [7], in test [8] and in test [10] was “inactive” throughout. Besides, the Potency entry in test [11] and in [14] was “inactive” throughout. Also, the Potency was 0.399 µM (active) in test [12], 3.56 µM (active) in [17], 2.83 µM (active) in test [13] and 2.83 µM (active) in test [15].
Turning to `Nc1c(Cl)c(F)nc(OCC(=O)O)c1Cl`, the compound was called inactive in [1], in test [3] and in test [5]. Also, the Potency result in test [2], in test [4], in [6], in test [7], in test [8] and in test [9] was “inactive” in each case. For the same compound, the Potency result in [10], in test [11], in [17], in test [14] and in test [15] was “inactive” in each case.
Regarding `CC(C)c1ccc(O)cc1`, the compound was called inactive in test [1], in test [3] and in test [5]. Besides, the Potency entry in test [2], in test [4], in test [6], in [7], in [8] and in [9] was “inactive” throughout. Besides, the Potency result in test [10], in [11], in test [12], in test [14] and in test [15] was “inactive” in each case. Further, the Potency in [13] is 22.4 µM (active).
In the case of `C=CCc1cc(OC)c2c(c1)OCO2`, the compound was called inactive in [1], in test [3] and in test [5]. The Potency entry in test [2], in [4], in test [6], in test [8], in test [9] and in test [10] was “inactive” throughout. Besides, the Potency entry in test [14] is “inactive”. Besides, the Potency in test [7] is 36 µM (active); in test [11], 23.5 µM (active); in [12] it was 59 µM (active); in [17] it was 37.2 µM (active); in test [13] it was 1.87 µM (active); in [15] it was 4.69 µM (active).
As for `CCCCS(=O)(=O)Cl`, the result in [1], in test [3] and in [5] was inactive. The Potency entry in test [2], in test [4], in test [6], in test [7], in test [8] and in [9] was “inactive” each time. In addition, the Potency entry in [10], in [17], in [13], in [14] and in test [15] was “inactive” in each case.
With `CCNc1nc(Cl)nc(NC(C)(C)C)n1`, the result in [1], in test [3] and in test [5] was inactive. The Potency result in test [2], in test [4], in test [6], in test [8], in test [16] and in test [9] was “inactive” in each case. Moreover, the Potency entry in test [11], in test [14] and in [15] was “inactive” throughout. Further, the Potency in test [7] was 30.6 µM (active); in [12] it was 35.6 µM (active); in test [13], 11.2 µM (active).
